Compounds with a hit are over-represented: about 12% of the library has one in this group of screens.
BAZ2B block – qHTS Assay for Inhibitors of BAZ2B; 360,000 tested, 4.4% active; Bromodomain adjacent to zinc finger domain protein 2B (Homo sapiens), Q9UIF8; AlphaScreen BAZ2B-H3K14Ac peptide displacement; AID 504333, 2011; Potency, µM (series often up to 114 µM), inactives show at the highest dose activity change, negative = inhibition, actives largely listed as inhibitors; also: % is scaled to controls: 0 for no effect and ±100 for the full control effect; nearly all actives have a fitted effect of over 60% in size
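AlphaScreen displacement: compounds (up to 110uM) incubated 30 min at room temperature with a preformed 50 nM BAZ2B/50 nM biotinylated H3K14Ac peptide complex in PBS pH 7.4 with Tween-20. Donor and acceptor beads at 10 ug/mL final added, 20 min light-protected before reading.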
HP1b chromo inh – HTS for Inhibitors of HP1-beta Chromodomain Interactions with Methylated Histone Tails; Chromobox protein homolog 1 (Homo sapiens), P83916; AlphaScreen HP1-beta / biotin-H3K9me3 peptide binding; Potency, µM (top dose mostly 114 µM), without a hit: top-dose activity change, negative = inhibition, most hits filed as inhibitors; 390,000 tested, 0.56% active; AID 540317, 2011; also: nearly all actives have a fitted effect of over 70% in size
Target sequence (P83916 whole entry, looked up): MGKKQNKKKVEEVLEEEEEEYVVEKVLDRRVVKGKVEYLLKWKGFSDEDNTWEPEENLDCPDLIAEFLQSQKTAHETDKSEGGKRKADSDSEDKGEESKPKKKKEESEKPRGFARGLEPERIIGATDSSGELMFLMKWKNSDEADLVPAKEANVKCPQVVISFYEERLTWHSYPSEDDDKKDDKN
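Compound inhibition of the preformed complex between 50 nM HP1-beta and 50 nM biotinylated H3K9me3 peptide was read by AlphaScreen. Buffer was PBS pH 7.4 with 0.01% Tween-20. Incubations ran 30 min at room temperature, with 10 ug/mL donor/acceptor beads.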
Sfp inh – qHTS Assay for Inhibitors of Bacillus subtilis Sfp phosphopantetheinyl transferase (PPTase) | Biochemical Sfp PPTase activity, qHTS | Potency, µM, for the others: largest response in the series, negative = inhibition, usual class: inhibitors | 310,000 tested, 3.5% active | AID 1490, 2009;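 also: the enzyme is Sfp with the accession as filed and its product quenches rhodamine fluorescence; 0% = enzyme reaction without inhibitor and -100% = no enzyme wells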
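Fluorescence-quenching assay: 15 nM Sfp-PPTase preincubated 15 min at room temperature with compound, then 5 uM rhodamine-CoA and 12.5 uM BHQ-2-labelled YbbR peptide added. Fluorescence (ex 525/em 598 nm) read at start and after 30 min; difference gives rate.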
PLK1 PBD block – qHTS for Inhibitors of PLK1-PDB (polo-like kinase 1 - polo-box domain): Primary Screen | Plk1 PBD binding of FITC phosphopeptide, fluorescence polarization | Potency, µM, for the others: max response, negative = inhibition, hits mostly inhibitors | 360,000 tested, 2.8% active | AID 720504, 2013; also: series mostly up to about 57 µM; % is scaled to controls: 0 for no effect and ±100 for the full control effect; nearly all actives have a fitted effect of over 65% in size
JMJD2A Tudor – qHTS Assay for Inhibitors of JMJD2A-Tudor Domain | Potency, µM (series often up to 114 µM), without a hit: at the highest dose activity change, negative = inhibition, hits mostly inhibitors | AlphaScreen JMJD2A-Tudor / H3K4me3 peptide binding | Lysine-specific demethylase 4A (Homo sapiens), O75164 | 390,000 tested, 4.4% active; also: % is scaled to controls: 0 for no effect and ±100 for the full control effect; nearly all actives have a fitted effect of over 50% in size
G9a inh – qHTS Assay for Inhibitors of Histone Lysine Methyltransferase G9a | 350,000 tested, 8.8% active | AID 504332, 2011 | Histone-lysine N-methyltransferase EHMT2 (Homo sapiens), Q96KQ7 | G9a H3K9 monomethylation, AlphaScreen, 2 h | Potency, µM (highest dose often 102 µM), for inactives: at the top dose activity, negative = inhibition, usual class: inhibitors; also: % is scaled to controls: 0 for no effect and ±100 for the full control effect; nearly all actives have a fitted effect of over 75% in size
Target sequence (Q96KQ7 913-1193 limits assumed): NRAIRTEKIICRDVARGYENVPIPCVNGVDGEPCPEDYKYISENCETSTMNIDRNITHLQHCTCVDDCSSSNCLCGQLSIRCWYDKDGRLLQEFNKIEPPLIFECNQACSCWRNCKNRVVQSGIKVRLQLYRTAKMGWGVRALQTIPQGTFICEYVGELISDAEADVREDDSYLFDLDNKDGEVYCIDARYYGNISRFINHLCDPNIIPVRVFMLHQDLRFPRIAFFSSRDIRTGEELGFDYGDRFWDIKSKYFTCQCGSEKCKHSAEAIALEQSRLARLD
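G9a (20 nM) was preincubated 15 min with compound, then reacted 2 h at room temperature with 500 nM biotin-H3K9 peptide and 20 µM SAM. Monomethyl-H3K9 detected by AlphaScreen using anti-H3K9me1 antibody.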
Starred values were filed as active, the others as inactive; u = inconclusive; x = no result shown; [ ] = remark or other dose. Calls follow the shape of the dose curve; as a rule, active = well fitted curve in the direction sought with a large enough effect; inconclusive = small, poorly fitted or top-dose-only effect, or another doubt; inactive = no such curve, though single readings can be large; an effect the other way counts as inactive or inconclusive. Potency is read from the fitted curve at half-maximal effect.

SMILES	BAZ2B block	HP1b chromo inh	Sfp inh	PLK1 PBD block	JMJD2A Tudor	G9a inh
COC(=O)c1cccc(NC(=O)C2CCN(S(=O)(=O)Cc3ccccc3)CC2)c1C	-4%	45%	x	x	-2%	-42%[59 µM]
Nc1[nH]n(-c2ccccc2)c(=O)c1N=Nc1ccccc1	7.9µM*	u	9%	-8%	13µM*	4.5µM*
O=C1CCN(C(=O)Nc2cccc(Cl)c2)N1	-11%	2%	-22%	-10%	20µM*	10µM*
Cn1c2ccccc2c2cc(C(=O)N3CCOCC3)sc21	-25%	20%	45µM*	-20%	2%	u
CCc1cccc(C)c1NC(=O)C1CCCN1S(=O)(=O)c1cccc2nsnc12 (stereo not given)	-13%	31%	x	x	-7%	3%[59 µM]
CC[C@@H]1OC(=O)[C@H](C)[C@H](O[C@@H]2C[C@](C)(OC)[C@H](O)[C@H](C)O2)[C@H](C)[C@H](O[C@@H]2O[C@@H](C)C[C@@H](N(C)C)[C@@H]2O)[C@](C)(O)C[C@H](C)C(=NOCOCCOC)[C@H](C)[C@H](O)[C@]1(C)O	x	x	36%	x	x	31%[21.5 µM]
COc1ccccc1CNC(=O)CCc1nnc2ccc(NCCCN3CCCC3=O)nn12	-4%[57.1 µM]	19%	12%	21µM*	-27%	28%
CCSc1ncnc2nc[nH]c12	x	-6%[57 µM]	x	x	-5%[57.1 µM]	x
CC(=O)NCCNc1ncnc2ccc(-c3c(C)noc3C)cc12	x	x	38%	x	x	-30%[0.501 µM]
CCOC(=O)c1ccccc1NC(=O)Cn1c(=O)n(-c2cccc(C)c2)c(=O)c2c1c1cc(C)ccc1n2C	2%	1%	x	x	-13%	3%[59 µM]
CCOC(=O)c1[nH]c2ccccc2c1NC(=S)Nc1ccccc1C	-38%	-9%	u	u	-34%	32µM*
Cc1ccn(Cc2n[nH]c(=S)n2Cc2ccccc2)n1	0%	20%	11%	-9%	8.9µM*	3.2µM*
CCOC(=O)c1c(C)[nH]c(C(=O)OCC(=O)N(CC(C)C)c2c(N)n(Cc3ccccc3)c(=O)[nH]c2=O)c1C	1%	32%	x	22%	-21%	16µM*
CC(C)(C)c1n[nH]c(=S)n(/N=C/c2cccs2)c1=O	-3%	40%	8%	-1%	-8%	-11%[59 µM]
COc1ccc2[nH]c3c(c2c1)CCN1C(=O)C(CC(=O)NCC24CC5CC(CC(C5)C2)C4)C[C@H](C(=O)N2CCOCC2)[C@@]31CCC1CCCC1 (stereo not given in full)	x	-6%	x	u	40µM*	x
Cn1c2ccsc2c2cnn(Cc3ccccc3F)c(=O)c21	x	x	x	x	-24%	x
C=CCN1CCc2c(cc(O)c(O)c2Br)[C@@H](c2ccccc2)C1	x	7%	-15%	-5%	u	8.9µM*
c1ccc(-c2nn[nH]n2)cc1	-19%	14%	19%	-2%	-25%	u
O=C(CN1CCN(c2ccccc2O)CC1)NC(=O)NCc1ccco1	-11%	12%	6%	-19%	-29%	0%[59 µM]
CCOc1ccc(C(=S)NC2CCCCC2)cc1	-20%	-20%	6%	27µM*	-9%	10µM*
CC(C)[C@H](NC(=O)c1ccco1)C(=O)OCc1cc(=O)n2c(n1)sc1ccccc12	50µM*	-4%	-1%	u	u	45µM*
C=CCNC(=O)c1cc2cc(Cl)ccc2nc1N	x	x	x	-6%	x	x
COc1ccccc1OC(=O)CCc1nc2ccccc2s1	u	51%	14µM*	u	0%	50µM*
Nc1nc2c(s1)COc1ccccc1-2	-26%	u	16µM*	19µM*	-32%	32µM*
CC(=O)c1ccc(NCC(=O)N2CCN(c3ccccc3)CC2)cc1	-32%	42%	2%	-11%	0%	14µM*
SMILES	BAZ2B block	HP1b chromo inh	Sfp inh	PLK1 PBD block	JMJD2A Tudor	G9a inh
O=c1c2cc(N3CCOCC3)ccc2[nH]c(=S)n1Cc1ccccc1Cl	-11%	64%	u	3%	-1%	42%[59 µM]
C=C(C)C(=O)Nc1ccc(OC(F)(F)C(F)F)c(NC(=O)C(=C)C)c1	45µM*	56µM*	2%	u	79µM*	x
Cc1nc2c(c(SCC(=O)Nc3ccccc3C(F)(F)F)n1)CCC2	-3%	41%	x	x	6%	7%[59 µM]
CC(=O)C1=C(c2cccc([N+](=O)[O-])c2)N(C(C)=O)n2c(C)nnc2S1	u	20%	-11%	-27%	-36%	10µM*
COc1ccc(/C=N/N2CCN(c3ccccc3OC)CC2)cc1OC	u	-11%	19%	2%	u	45µM*
CCOC(=O)c1noc2ncn(CC(=O)Nc3cccc(Cl)c3)c(=O)c12	-3%	15%[57 µM]	x	x	-11%	10%[59 µM]
CCOC(=O)c1sc2ccccc2c1S(=O)(=O)Nc1ccc(N(C)C)cc1	20µM*	-25%	x	x	13µM*	8.9µM*
COc1ccccc1NC(=O)c1c(NC(=O)c2cccs2)sc2c1CCC(C(C)(C)C)C2 (stereo not given)	4%	47%	x	x	-15%	-33%[59 µM]
O=C(O)c1ccc(N2CCc3ccccc32)c([N+](=O)[O-])c1	u	-4%	11%	-4%	-30%	u
CCc1ccc(-n2c(C)n[nH]c2=S)cc1	1%	8%	-8%	-7%	3.5µM*	-48%
COCc1nc2cccnc2n1C1CCN(S(=O)(=O)N(C)C)CC1	1%	-11%	x	x	-16%	4%[59 µM]
Cc1oc(-c2ccccc2Cl)nc1CN1CCCC1c1ccc(F)cc1 (stereo not given)	-2%	32%	-11%	-5%	-16%	x
CCNC(=O)c1c(N)sc2c1CCCCC2	5%	x	35µM*	x	x	u
CCOC(=O)C1CCCCN1Cc1cccc(C(F)(F)F)c1 (stereo not given)	u	39%	-12%	0%	u	u
COCCCn1c(=O)/c(=C\c2ccccc2OC(F)F)s/c1=C(/C#N)C(N)=O	-25%	30%	4%	3%	-6%	-4%
Cc1cc(C)c(Cn2c(=O)n(CCC(=O)NCCc3ccccc3)c(=O)c3ccccc32)c(C)c1	3%	39%	x	x	-1%	11%[59 µM]
CCN(c1ccccc1)S(=O)(=O)c1ccc(Oc2ccc(-n3ccnc3)cc2)nc1	u	-6%	-8%	-2%	89µM*	23%[59 µM]
CCOc1ccccc1NC(=O)CSc1ccc2nc(-c3ccccc3)cn2n1	12%	35%[57 µM]	x	x	2%	u
CCn1c(=S)[nH]c2cc(Cl)ccc21	-8%	47%	-8%	-9%	-13%	x
Cc1nc2c(=O)n(-c3ccc(F)cc3F)nc(C)c2s1	-3%	37%	10%	0%	-2%	1%

Source: PubChem BioAssay (National Center for Advancing Translational Sciences (NCATS))
